# The source made the active and inactive calls. Unless noted, how the calls were made is not given here.
# Experiments:
# [1] = compound effects on lung adenocarcinoma cell viability – A549, calcein-AM fluorescence, 48 h, basal, profiling panel (AID 1162); settings: higher = more signal; further: test concentration not given here
# [2] = compound effects on differentiated 3T3-L1 adipocyte viability – cell-based, 3T3-L1 adipocytes, calcein-AM fluorescence, 48 h, basal, profiling panel (AID 1163); settings: 3T3-L1 adipocytes viability, higher = more signal; further: test concentration not given here
# [3] = compound effects on hepatocellular carcinoma cell viability – HepG2, calcein-AM fluorescence, 48 h, basal, profiling panel (AID 1164); settings: higher = more signal; further: test concentration not given here
# [4] = compound effects on multiple myeloma cell viability – MM1S, calcein-AM fluorescence, 48 h, basal, profiling panel (AID 1165); settings: higher = more signal;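 further: viability of MM1S multiple myeloma cells under basal unstimulated conditions; test concentration not given here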
# [5] = calcein-AM signal in unstimulated myeloma cells – cell-based, calcein-AM fluorescence, 48 h, PK04 Diversity Set, profiling panel (AID 1166); settings: RPMI8226 myeloma viability, higher = more signal;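 further: cells grown under basal conditions without added stimulus; test concentration not given here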
# [6] = JC-1 mitochondrial signal, unstimulated HepG2 cells – cell-based, JC-1 fluorescence, 24 h, 100 nL compound, profiling panel (AID 1167); settings: HepG2 mitochondrial potential, higher = more signal; further: test concentration not given here
# [7] = JC-1 mitochondrial signal, unstimulated adipocytes – cell-based, JC-1 fluorescence, 3T3-L1 adipocytes, 24 h, 100 nL compound, profiling panel (AID 1168); settings: JC-1 mitochondrial fluorescence, higher = more signal, called active from +8 up or from −8 down; further: test concentration not given here
# [8] = JC-1 mitochondrial signal, unstimulated myeloma cells – cell-based, JC-1 fluorescence, RPMI8226, 24 h, 100 nL compound, profiling panel (AID 1169); settings: JC-1 mitochondrial potential fluorescence, higher = more signal; further: test concentration not given here
# [9] = JC-1 mitochondrial signal, unstimulated MM1S myeloma – cell-based, JC-1 fluorescence, 24 h, 100 nL compound, profiling panel (AID 1170); settings: MM1S mitochondrial potential, higher = more signal; further: test concentration not given here
# [10] = resazurin metabolic signal in A549 cells – cell-based, resazurin fluorescence, 24 h, PK04 Diversity Set, profiling panel (AID 1171); settings: A549 viability, higher = more signal, called active from +8 up or from −8 down; further: test concentration not given here
# [11] = resazurin metabolic signal in HepG2 cells – cell-based, resazurin fluorescence, 24 h, PK04 Diversity Set, profiling panel (AID 1172); settings: HepG2 viability, higher = more signal; further: test concentration not given here
# [12] = budding yeast growth changes without added modifier – OD600, strain BY4716, 24 h, basal condition, primary screen (AID 1173); settings: S. cerevisiae BY4716 growth, OD600, 24 h; higher = more signal, called active from +8 up or from −8 down
# [13] = viability profiling in MM1S myeloma cells – cell-based, resazurin fluorescence, basal, 24 h, PK04 Diversity Set, profiling panel (AID 1174); settings: higher = more signal, called active from +8 up or from −8 down; further: test concentration not given here
# [14] = biological target: Dihydroorotate dehydrogenase (quinone), mitochondrial (Plasmodium falciparum (isolate 3D7)) (UniProt Q08210); assay: inhibition of P. falciparum DHODH – biochemical, C-terminal His tag, absorbance 600 nm, primary screen (AID 1175); settings: PfDHODH enzyme, DCIP absorbance 600 nm; higher = more signal, called active from +8 up or from −8 down;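 further: recombinant parasite enzyme with a five histidine tag at its C terminus; test concentration not given here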
# [15] = inhibition of PAO1 biofilm formation – strain PAO1, LB-PBS medium, absorbance 600 nm, primary screen (AID 1176); further: test concentration not given here; settings: P. aeruginosa PAO1 growth/biofilm, A600, 12 h; higher = more signal
# [16] = growth modulation of vineyard yeast isolate – strain RM11-1a, OD600, basal, 24 h, primary screen (AID 1177);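 further: cultures grown under basal conditions with no added stressor; test concentration not given here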; settings: S. cerevisiae RM11-1a growth, OD600, 24 h; higher = more signal, called active from +8 up or from −8 down
# [17] = growth of efflux-deficient E. coli DRC39 – strain DRC39, OD650, 24 h, E. coli filamentation inducers, primary screen (AID 1178);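 further: growth measured as culture turbidity by optical density at 650 nm; test concentration not given here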; settings: E. coli DRC39 acrAB, higher = more signal, called active from +8 up or from −8 down
# [18] = growth of efflux-deficient E. coli DRC39 – strain DRC39, OD650, 48 h, E. coli filamentation inducers, primary screen (AID 1179);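 further: screen aims at cell division blockers that make cells filament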; settings: E. coli DRC39 delta-acrAB growth, higher = more signal, called active from +8 up or from −8 down
# [19] = viability profiling in RPMI8226 myeloma cells – cell-based, resazurin fluorescence, basal, 24 h, PK04 Diversity Set, profiling panel (AID 1180); settings: higher = more signal;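 further: RPMI8826 multiple myeloma cell line at 5000 cells per well; test concentration not given here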
# [20] = biological target: E3 ubiquitin-protein ligase XIAP (Homo sapiens) (UniProt P98170); assay: small molecules binding XIAP protein – biophysical, small-molecule microarray, fluorescence 635 nm, primary screen (AID 1181); settings: higher = more signal;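 further: score merges 667 nm emission and signal to noise over triplicate slides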
# Chain of E3 ubiquitin-protein ligase XIAP (Homo sapiens) (P98170 whole entry, looked up): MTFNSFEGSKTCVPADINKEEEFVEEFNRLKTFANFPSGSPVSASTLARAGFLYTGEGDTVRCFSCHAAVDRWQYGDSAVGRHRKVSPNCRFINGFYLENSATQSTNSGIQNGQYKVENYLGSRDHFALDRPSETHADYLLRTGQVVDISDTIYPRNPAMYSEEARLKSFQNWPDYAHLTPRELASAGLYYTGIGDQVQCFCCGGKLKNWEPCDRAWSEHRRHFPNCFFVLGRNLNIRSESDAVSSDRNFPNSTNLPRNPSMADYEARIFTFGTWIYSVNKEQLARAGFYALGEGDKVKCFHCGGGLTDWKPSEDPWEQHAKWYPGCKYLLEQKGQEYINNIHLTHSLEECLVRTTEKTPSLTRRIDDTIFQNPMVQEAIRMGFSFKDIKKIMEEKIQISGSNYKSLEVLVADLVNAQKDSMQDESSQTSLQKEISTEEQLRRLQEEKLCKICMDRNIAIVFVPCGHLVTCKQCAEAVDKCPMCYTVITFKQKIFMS
# Chain of Dihydroorotate dehydrogenase (quinone), mitochondrial (Plasmodium falciparum (isolate 3D7)) (Q08210 whole entry, looked up): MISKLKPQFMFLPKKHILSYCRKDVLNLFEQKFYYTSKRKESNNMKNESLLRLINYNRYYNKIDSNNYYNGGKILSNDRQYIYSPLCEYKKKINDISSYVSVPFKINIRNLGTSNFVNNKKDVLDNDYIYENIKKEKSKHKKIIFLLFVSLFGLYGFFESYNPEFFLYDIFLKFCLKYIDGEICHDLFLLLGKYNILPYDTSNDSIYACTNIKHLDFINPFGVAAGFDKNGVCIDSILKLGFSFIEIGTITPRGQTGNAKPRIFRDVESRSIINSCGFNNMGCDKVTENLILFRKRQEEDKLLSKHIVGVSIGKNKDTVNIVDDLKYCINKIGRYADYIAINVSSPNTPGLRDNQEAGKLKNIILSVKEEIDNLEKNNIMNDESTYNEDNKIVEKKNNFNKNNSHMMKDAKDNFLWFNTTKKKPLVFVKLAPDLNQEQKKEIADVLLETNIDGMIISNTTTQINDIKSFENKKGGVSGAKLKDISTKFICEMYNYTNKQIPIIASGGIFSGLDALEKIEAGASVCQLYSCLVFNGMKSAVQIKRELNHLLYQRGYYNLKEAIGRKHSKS
Structure (SMILES),z-score [1],z-score [2],z-score [3],z-score [4],z-score [5],z-score [6],z-score [7],z-score [8],z-score [9],z-score [10],z-score [11],z-score [12],z-score [13],composite z-score [14],z-score [15],z-score [16],z-score [17],z-score [18],z-score [19],composite z-score [20]
C=CCC(OC(C)=O)[C@@H]1[C@@H](N(Cc2cc3ccccc3o2)C(=O)Cc2ccc(F)cc2)c2cc(OCCCO)ccc2N1C(=O)c1ccc2ccccc2c1 (stereo not given in full),-0.0032,-0.0993,1.93,-0.915,0.0905,0.855,0.0661 (inactive),-0.159,0.687,0.443 (inactive),-0.081,0.615 (inactive),0.514 (inactive),-1.04 (inactive),0.35 (inactive),-0.41 (inactive),-0.698 (inactive),-0.649 (inactive),0.304,0.555
COC(=O)[C@@]1(Cc2ccc(OC)cc2)[C@H]2c3cc(C(=O)N(C)C)n(C[C@H](O)CO)c3C[C@H]2CN1C(=O)c1ccccc1,-0.93,-0.503,-0.285,-1.99,-1.79,0.906,-0.871 (inactive),-0.847,-1.03,-0.816 (inactive),-1.17,1.02 (inactive),-2.31 (inactive),-0.791 (inactive),2.01 (inactive),0.166 (inactive),-1.46 (inactive),-1.11 (inactive),-1.95,0.441
COC(=O)[C@@]1(Cc2ccc(OC)cc2)[C@H]2c3cc(C(=O)N4CCCC4)n(Cc4c(-c5ccccc5)noc4C)c3C[C@H]2CN1C(=O)c1ccccc1,-0.893,-0.451,-0.176,-2.72,-4.68,0.128,-0.732 (inactive),-0.774,-1.52,0.356 (inactive),-0.338,1.63 (inactive),-0.39 (inactive),0.486 (inactive),-0.526 (inactive),1.18 (inactive),0.343 (inactive),-0.57 (inactive),-0.61,-0.0048
COCCOC(=O)N1C(=O)[C@@]2(c3cc(C#CC4=CCCCC4)ccc31)[C@H](C(=O)N1CCCCCCC1)[C@H]1C(=O)O[C@H](c3ccccc3)[C@H](c3ccccc3)N1[C@@H]2c1ccc(O)cc1,0.868,0.936,0.474,-0.625,-0.593,-0.239,1.02 (inactive),-0.386,-0.272,-1.09 (inactive),0.0166,0.566 (inactive),0.0499 (inactive),-1.67 (inactive),1.51 (inactive),0.396 (inactive),-0.698 (inactive),-0.863 (inactive),-0.258,-0.0025
C=C(C)c1cc2c(c(CCCCCC)n1)[Si](C(C)C)(C(C)C)OC2,-0.926,-0.197,-0.567,0.134,0.414,-0.592,-0.617 (inactive),0.56,-0.369,0.867 (inactive),-0.0592,1.37 (inactive),0.272 (inactive),4.59 (inactive),-0.735 (inactive),1.06 (inactive),0.251 (inactive),0.246 (inactive),0.16,0.0623
NC(=O)N1C(=O)C2C(C1=O)C1C=C(CCCO)C2C(c2cccs2)N1Cc1cccc(OC(F)(F)F)c1 (stereo not given),0.604,0.151,-0.4,-2.98,-1.11,-0.339,-0.678 (inactive),0.146,1.37,0.48 (inactive),0.0214,-3.57 (inactive),-0.637 (inactive),-0.376 (inactive),-0.223 (inactive),0.199 (inactive),-0.205 (inactive),-0.692 (inactive),-0.18,0.195
COCCOC(=O)N1C(=O)[C@@]2(c3cc(C#CCCO)ccc31)[C@H](C(=O)Nc1nc3ccccc3s1)[C@H]1C(=O)O[C@H](c3ccccc3)[C@H](c3ccccc3)N1[C@@H]2c1ccccc1OCCO,-0.216,0.121,-1.1,-0.965,-0.333,-3.13,-0.372 (inactive),-0.183,-0.744,0.513 (inactive),0.316,2.04 (inactive),-0.459 (inactive),1.1 (inactive),1.7 (inactive),1.91 (inactive),-0.0306 (inactive),-0.339 (inactive),-1.28,-0.115
COC(=O)c1c2oc(c1C(=O)OC)C(=O)N(Cc1ccccc1)Cc1cn(nn1)C[C@H](Cc1ccccc1)NC(=O)N[C@H](CO)CC2,2.05,0.92,0.377,1.18,1.75,1.9,-0.397 (inactive),-0.201,-0.62,1.27 (inactive),1.18,-1.78 (inactive),0.312 (inactive),-0.519 (inactive),0.231 (inactive),-1.38 (inactive),1.33 (inactive),1.89 (inactive),1.16,0.725
CO[C@H]1O[C@H](CO)[C@@H](OC(=O)Nc2ccc3c(c2)OCO3)[C@H](OC(=O)c2cc3ccccc3[nH]2)[C@H]1OC(=O)c1cc2ccccc2[nH]1,0.603,0.477,0.463,-1.98,1.11,-2.54,1.27 (inactive),-0.31,-1.29,-3.63 (inactive),-2.92,-0.237 (inactive),-3.48 (inactive),-1.53 (inactive),0.69 (inactive),-0.81 (inactive),0.387 (inactive),1.42 (inactive),-3.84,0.151

# — PubChem BioAssay
